# Compound activity from PubChem.
# Shown are actives, neighbours in structure and some others; about 2.6% of the full set was active somewhere.
# CCT modulator = High-Throughput Screening for Modulators of Cytosolic Chaperonin Activity; 360,000 tested, 0.3% active; AID 651819, 2012; purified chaperonin ATPase assay, HTRF ADP detection, 30 min; activity change, % (concentration not given with the values), hits read low; in the data active = activity change below about -30%; also: % is scaled to controls: 0 for no effect and ±100 for the full control effect
#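 TRiC at 40 or 20 nM final (batch-dependent) in 30 mM Tris pH 7.4, 100 mM KCl, 5 mM MgCl2, 1 mM DTT, with compound at single 76 uM and 10 uM ATP, 30 min at 37 deg C. ADP detected by HTRF Transcreener, 665/615 ratio.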
# Nrf2 activator = qHTS of Nrf2 Activators. AREc32 ARE-luciferase reporter (MCF7-derived line), luminescence, 24 h. Potency, µM (doses to about 46.1 µM), for the others: at the highest dose activation, most hits filed as activators. 410,000 tested, 0.31% active; also: potency is read from the fitted curve at half-maximal effect; % of control where 0% means no effect; nearly all actives have a fitted effect of over 65% in size
#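 Steps: seed AREc32_Fluc cells (1000/well, 5% FBS OPTI-MEM); incubate overnight at 37 deg C; add 23 nL compound; incubate 24 hr; add Steady-Glo; hold 30 min RT; read luminescence.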
# A549 viability = Nrf2 qHTS screen for inhibitors: counterscreen for cytotoxicity; A549 ARE-Fluc cells, CellTiter-Fluor viability, 18-24 h; Potency, µM (top dose mostly 46 µM), for the others: at the highest dose activity change, negative = cytotoxicity, usual class: inhibitors; AID 504648, 2011; 390,000 tested, 0.16% active; also: potency is read from the fitted curve at half-maximal effect; % is scaled to controls: 0 for no effect and ±100 for the full control effect
#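 Cytotoxicity counterscreen: CellTiter-Fluor fluorescence was measured in A549 ARE_Fluc cells after 18-24 h of compound exposure in a concentration series. The subsequent BugLite luminescent read reports ARE-luciferase activity.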
# TCR act = Activators of T cell receptors: qHTS campaign | primary human leukocytes, anti-CD3, IL-2 HTRF, 48 h | Potency, µM (doses to about 9.22 µM), for inactives: at the top dose activation of IL-2 secretion, most hits filed as activators | 330,000 tested, under 10 active; also: % of control where 0% means no effect
#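 Primary human leukocytes were stimulated with a-CD3 beads plus compounds for 48 hr without co-stimulation; secreted IL-2 was quantified by HTRF using a-IL-2-K (europium cryptate) and a-IL-2-d2, excited at 320nm with acceptor emission read at 665nm.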
# Nrf2 block = Nrf2 qHTS screen for inhibitors | 360,000 tested, 2.1% active | Potency, µM (doses to about 46 µM), for inactives: at the highest dose activity change, negative = inhibition, usual class: inhibitors | A549 ARE-Fluc reporter, luciferase luminescence, 18-24 h | AID 504444, 2011; also: potency is read from the fitted curve at half-maximal effect; % is scaled to controls: 0 for no effect and ±100 for the full control effect; nearly all actives have a fitted effect of over 60% in size
#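 Nrf2 function is reported as luminescence of an ARE-controlled luciferase in A549 cells. Compounds were tested at several concentrations, and a CellTiter-Fluor read on the same wells flagged cytotoxicity.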
# AT treatment = qHTS Assay for Identifying a Potential Treatment of Ataxia-Telangiectasia; F2112 A-T fibroblasts, KAP-1 phosphorylation AlphaLISA; neocarzinostatin DNA damage 30 min before lysis; Potency, µM (doses to about 57.5 µM), for the others: top-dose activation, actives largely listed as activators; 320,000 tested, 0.19% active; AID 485349, 2010; also: potency is read from the fitted curve at half-maximal effect; % of control where 0% means no effect; nearly all actives have a fitted effect of over 45% in size
#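 ATM-like activity read as KAP-1 phosphorylation via AlphaLISA donor/acceptor antibody pairs after lysis and 6 hr at 25C. Cells were ATM-null patient fibroblasts (F2112, hTERT), dosed 60 min, then exposed to the DSB inducer NCS for 30 min.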
# Numbers without * were called inactive; ? = inconclusive; . = no result shown; [ ] = remark or other dose. Unless noted, calls follow the shape of the dose curve; as a rule, active = well fitted curve in the direction sought with a large enough effect; inconclusive = small, poorly fitted or top-dose-only effect, or another doubt; inactive = no such curve, though single readings can be large; an effect the other way counts as inactive or inconclusive.
SMILES,CCT modulator,Nrf2 activator,A549 viability,TCR act,Nrf2 block,AT treatment
O=c1c(CO)cc(CO)cc(CO)c1O,0,0%,-5%,14%,-2%,-8%
COc1ccc(-c2csc(NC(=O)Cc3ccccc3F)n2)cc1OC,2,3%,?,15%,21µM*,-1%
CC1CCc2onc(C(=O)Nc3ccc(Cl)cc3)c2C1 (stereo not given),.,1%,7%,.,-26%,.
O=C(NCC(=O)N1CCN(Cc2ccccc2)CC1)c1ccc(Cl)cc1,2,0%,-16%,0%,29µM*,-1%
Cc1cccc(N2CCN(C(=O)CNC(=O)Cc3ccccc3)CC2)c1C,1,4%,-18%,2%,?,7%
N=C1C=CC(=C(c2ccc(N)cc2)c2ccc(N)cc2)C=C1,1,10%,9.2µM*,6%,7.3µM*,.
Cc1ccc(NC(=O)CN2CCCN(Cc3cc(C)ccc3C)S2(=O)=O)c(Cl)c1,.,-1%,12%,.,?,.
COc1ccc(-n2cc(-c3ccccc3)[n+]3c2CCCCC3)cc1,1,0%,-14%,2%,8.2µM*,7%
COC(=O)C1CCN(c2nc3ccccc3nc2C(C#N)C(=O)OCC(C)C)CC1 (stereo not given),-40*,-1%,-6%,3%,-23%,0%
CC(/C=C/c1ccco1)=N\NC(=O)CNc1ccc2ccccc2c1,0,10µM*,0%,-3%,0%,10%
CC(C)(C)c1ccc(-n2ncc3c2CCCC3NC(=O)c2cnccn2)cc1 (stereo not given),1,5%,-12%,-3%,?,-2%
O=C(N/N=C/c1c[nH]c2ccccc12)c1cc(-c2ccccc2)n[nH]1,3,3%,-8%,-5%[46.1 µM],?,3%
N#Cc1ccccc1COc1ccc(/C=C/C(=O)O)cc1,-2,-2%,0%,1%,2.3µM*,0%
O=C1c2cccc(NCCNCCO)c2C(=O)c2cccc(NCCNCCO)c21,-1,0%,18µM*,8%,10µM*,.
CCOC(=O)c1c(C)oc2nc(C)nc(NCc3cccc(Cl)c3)c12,.,0%,22%,.,28%,.
O=C(Nc1nnc(C2CC2)o1)c1ccc(S(=O)(=O)N2CCc3ccccc3C2)cc1,0,3%,?,-8%,?,2%
COc1cccc(CNC(=O)c2cc3cc(C)ccc3n2C)c1,.,0%,-4%,.,?,.
COc1cc(C2C3=C(Nc4nc(N)[nH]c(=O)c42)c2ccccc2C3=O)ccc1O (stereo not given),-3,0%,1%,-2%,8%,-10%
CSc1ccc(S(=O)(=O)Nc2ccc3c4c(cccc24)CC3)cc1,-1,0%,?,-2%,18µM*,-4%
S=C(NCCCNc1ccc(Br)cn1)NCCCc1cnc[nH]1,.,.,0%,.,-10%,.
Cc1cccc(C)c1Nc1c(-c2ccsc2)nc2ccc(Cl)cn12,.,-1%,-6%,.,-18%,.
CC(=O)Nc1cccc(NC(=O)c2cccc(-c3ccc(O)cc3)c2)c1,-70*,8%,4%,-1%,?,-4%
Cc1ccc(/C=N/NC(=O)Cn2nnc(N)n2)cc1,-3,0%,-1%,0%,3%,25µM*
O=C(c1ccc2c(=O)n(-c3ccccc3)c(=S)[nH]c2c1)N1CCCCC1,-1,0%,-3%,-1%,7.3µM*,5%
CN(Cc1ccccc1)C(=O)c1cccc(N2C(=O)C3CC=CCC3C2=O)c1 (stereo not given),0,0%,1%,3%,0%,3.2µM*
SMILES,CCT modulator,Nrf2 activator,A549 viability,TCR act,Nrf2 block,AT treatment
CN(CC(=O)N(C)CC(=O)Nc1c(Cl)cccc1Cl)Cc1ccccc1F,-3,-1%,4%,-7%,0%,12%
N#C/C(=C/c1ccc(N2CCCCC2)o1)C(=O)Nc1ccc(Cl)cc1,-5,3%,-15%,.,.,3%
O=C1/C(=C/c2cccc(Br)c2)SC(=S)N1CCC(=O)N(CCO)c1ccccc1,0,13µM*,-13%,-2%,23%,5%
CC1=C(C(=O)N(C)C)CC(CC(=O)NC2CC2)C(=O)N1Cc1ccc(C(C)(C)C)cc1 (stereo not given),0,-1%,.,.,.,.
C/C(=N\OCC(=O)Nc1ccccc1Br)c1cccs1,1,22µM*,19%,2%,11%,19%
Cc1cc(N2C(=O)c3ccccc3C2=O)no1,.,.,1%,.,14%,.
COc1ccc(OC)c(CNS(=O)(=O)c2ccc(-c3cc(C(F)(F)F)on3)s2)c1,.,1%,-5%,.,16µM*,.
CCOc1cc(/C=N/Nc2nc3ccccc3[nH]2)cc(Br)c1OCC(=O)N(C)C,-3,0%,-11%,13%,18µM*,-1%
COc1cccc(C2c3c(ncn(-c4ccc(C)cc4)c3=N)Oc3ccc4ccccc4c32)c1 (stereo not given),.,.,-18%,.,11%,.
COc1ccc(C2=NN(c3ccc(C(=O)O)cc3)C(c3ccc(OC)c(OC)c3)C2)cc1 (stereo not given),-1,12%,-12%,8%,?,28µM*
COc1ccc(-c2nc(CSCC(=O)NCc3ccccc3Cl)c(C)o2)cc1OC,.,1%,-5%,.,?,.
CCc1ccc(-c2cc(C)no2)cc1S(=O)(=O)Nc1ccc(Cl)cc1,.,-1%,-13%,.,?,.
Cc1cc(C)cc(NS(=O)(=O)c2ccc3c(c2)NC(=O)C(C)S3)c1 (stereo not given),.,0%,6%,.,?,.
N#Cc1nc(-c2ccc(OCc3ccccc3Cl)cc2)oc1N1CCC(C(N)=O)CC1,.,.,-3%,.,9%,.
N#CCCn1cc(C(=O)O)c(-c2ccc3ccccc3c2)n1,1,0%,5%,9%,11%,19%
Fc1ccccc1-c1nc(-c2ccncc2)no1,-2,13µM*,2%,-7%,?,-7%
COc1ccc(/C=C/C(=O)Nc2ccc(OC)nc2)cc1,1,4%,2%,-9%,?,-7%
CC(C)OC(=O)n1c(=S)oc2ccccc21,0,2%,0%,-2%,14%,.
